Values joined by “and” are separate entries in the source; they are usually repeats but may differ in a detail not shown here. Identical values can stand only once.
system: H9c2; experiment: cardiomyocyte survival under oxidative or metabolic stress – cell-based, panel, H9c2 and HL-1, ATP luminescence, set 2, SAR follow-up (AID 651871); details: H9c2/HL-1 cardiomyocytes, 2-deoxyglucose stress, with 2-deoxyglucose; run 1, at 79 µM (top of the series);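 also: cells exposed to stressor for 2 h before ATP readout; reference of the scale not given here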

| Compound | activity (protection/inhibition) |
| --- | --- |
| COc1ccc2c(c1OC)C(=O)N1c3ccccc3C(=O)N(Cc3cccc(Cl)c3Cl)C21 (stereo not drawn) | 80.3% and 69.7% and -3.54% |
| COc1ccc2nc(-c3cc(OC)c(OC)c(OC)c3)cc(C(=O)NCC(=O)Nc3ccc(C(C)=O)cc3)c2c1 | 74.1% |
| CCOC(=O)c1cccc(NC(=O)CNC(=O)c2cc(-c3cc(OC)c(OC)c(OC)c3)nc3ccccc23)c1 | 92.1% |
